Measurements taken from PubChem BioAssay (NCI).
This is part of a sample that, as a whole, favours compounds with a hit. Of some 83,000 tested, about 20% had one in any assay.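 Compound tested at a single concentration for 48 hours in 96-well plates; a percent growth value below 10 was scored as active.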 A number with no mark means an inactive call. Calls of active or inactive are those of the source.

What follows are molecules tested on CAKI-1 renal (assay: NCI-60 one-dose screen, 48 h (100 = growth as untreated, 0 = no growth, -100 = all killed)). Conditions: 10 µM.

Row | Compound | growth
1 | NS(=O)(=O)c1ccc(Nc2nc(N/N=C/c3ccc([N+](=O)[O-])cc3)nc(Nc3ccccc3)n2)cc1 | 50.6%
2 | COc1cc(NC2=C(Cl)C(=O)c3nc(C)ccc3C2=O)cc(OC)c1 | -96.5% (active)
3 | Cc1ccc(/C=C/CC(=O)Nc2ccc(C(=O)Nc3ccc(F)cc3N)cc2)cn1 | 57.2%
4 | O=C(c1ccc(O)cc1)[C@@H]1[C@@H]2CCCN2[C@@]2(C(=O)N(C(=O)c3ccc(F)cc3)c3ccccc32)[C@H]1c1ccc(F)cc1 | 70.1%
5 | COc1ccc(S(=O)(=O)n2cc(C=O)c3ccccc32)c(OC)c1 | 52.5%
6 | C#C[C@]1(O)CC[C@H]2[C@@H]3CC=C4c5sc(Nc6cc(Cl)ccn6)nc5CC[C@]4(C)[C@H]3CC[C@@]21C | -19.9% (active)
7 | N#C/C(=C\c1ccc2ccccc2c1)C(=O)Nc1sc2c(c1C#N)CCC2 | 88.2%
8 | CN1CCN(Cc2ccc(NC(=O)c3cncc(C#Cc4cnc5ccc(O[C@H]6CCOC6)nn45)c3)cc2C(F)(F)F)CC1 | -96.2% (active)
9 | C/C=C/C=C1\C[C@H]2CO[C@H](O2)C1=O | 98%
10 | O=C(NNc1nc2cc(F)cc(F)c2n2cccc12)c1ncccn1 | 17.4%
11 | C#CCOc1ccc(/C=N/Nc2nc(-c3cc(Cl)ccc3Cl)cs2)cc1 | 77.1%
12 | COc1ccc(-c2nc(SCC(C)C)nc(N/N=C\c3cccc([N+](=O)[O-])c3)c2C#N)cc1 | 31.8%
13 | CNC(=O)c1cc(Oc2ccc3nc(NC(=O)c4ccc(CN5CCN(C)CC5)c(C(F)(F)F)c4)sc3c2)ccn1 | 53.3%
14 | C#C[C@]1(O)CC[C@H]2[C@@H]3CC=C4c5sc(Nc6ccc(OC)nc6)nc5CC[C@]4(C)[C@H]3CC[C@@]21C | 23.8%
15 | O=C1Nc2ccc(Br)cc2/C1=N\c1nnc(-c2ccc(Cl)cc2)o1 | 59%
16 | CC(C)c1nn(-c2ccccc2)c(N2CCCCC2)c1/C=N/NC(N)=S | 69.2%
17 | COc1cc(/C=C/C(=O)c2ccc(N3CCN(C)CC3)cc2)ccc1F | 63.6%
18 | CC1CCN(S(=O)(=O)c2ncsc2-c2ccccc2)CC1 | 77.4%
19 | O=C1[C@@H]2Cc3c([nH]c4ccccc34)[C@H](c3c(Cl)cccc3Cl)N2C(=O)CN1C1CCN(Cc2ccccc2)CC1 | 74.3%
20 | C#C[C@]1(O)CC[C@H]2[C@@H]3CC=C4c5sc(Nc6ccncc6)nc5CC[C@]4(C)[C@H]3CC[C@@]21C | -19.4% (active)
21 | C#CCOc1ccc(/C=N/Nc2nc(-c3cc4cc(Br)cc(Br)c4oc3=O)cs2)cc1 | 88.1%
22 | O=C1c2c(c3c4cccnc4[nH]c3c3ccc4ccccc4c23)C(=O)N1CCN1CCCCC1 | 22.8%
23 | NS(=O)(=O)Oc1ccc2nc(Nc3ccc(F)c(F)c3)ccc2c1 | 76.7%
24 | Cc1ccc(-c2csc(N/N=C/c3nc4ccccc4n3C3CC3)n2)cc1 | 77.9%
25 | O=C1c2c(c3c4cc(Br)ccc4[nH]c3c3ccc4ccccc4c23)C(=O)N1CCN1CCCCC1 | 31.2%
26 | Cc1cnc2nc(NN)[nH]n12 | 86.2%
27 | O=C(NCCCCCCNC(=O)c1c2c(nc3ccccc13)-c1cccnc1SC2)c1c2c(nc3ccccc13)-c1cccnc1SC2 | 61.5%
28 | COc1cc(/C=N/n2cnc3oc(-c4ccccc4)cc3c2=N)cc(CN2CCCC2)c1O | 62.7%
29 | C#C[C@]1(O)CC[C@H]2[C@@H]3CC=C4c5sc(Nc6cccc(Cl)n6)nc5CC[C@]4(C)[C@H]3CC[C@@]21C | -40.6% (active)

What follows are molecules tested on A498 renal in the same assay as above. Conditions: 10 µM unless noted.

Row | Compound | growth
30 | C#C[C@]1(O)CC[C@H]2[C@@H]3CC=C4c5sc(Nc6cccc(C)n6)nc5CC[C@]4(C)[C@H]3CC[C@@]21C | -29.2% (active)
31 | Clc1ccc(-c2csc(N/N=C/c3nc4ccccc4n3C3CC3)n2)cc1 | 108%
32 | O=C(NNc1nc2cc(F)c(F)cc2n2cccc12)c1ccncn1 | 46.5%
33 | CCn1c2ccc(/C=N/NS(=O)(=O)CCN(C)C)cc2c2cc(/C=N/NS(=O)(=O)CCN(C)C)ccc21 | 69.8%
34 | COc1ccc(-c2nnc(/N=C3/C(=O)Nc4ccc(Br)cc43)o2)cc1 | 91.9%
35 | O=C(CCCCCCN1CC(=O)N2[C@@H](c3ccc(Cl)c(F)c3)c3[nH]c4ccccc4c3C[C@H]2C1=O)NO | 106%
36 | O=C(N/N=C\c1ccc(Cl)cc1)c1ccc2nc(-c3ccc(Br)cc3)[nH]c2c1 | 65.4%
37 | O=C1CSC(=O)N1Cc1cc2ccccc2nc1Cl | 106%
38 | CCCCSc1nnc(-c2ccc(-c3ccc(Cl)cc3)nc2C)o1 | 71%
39 | COc1ccc(/C=N\NC(=O)c2ccc3nc(-c4ccc(Br)cc4)[nH]c3c2)cc1 | 82%
40 | NS(=O)(=O)c1ccc(Nc2nc(N/N=C/c3ccc([N+](=O)[O-])cc3)nc(Nc3ccccc3)n2)cc1 | 18.5%
41 | COc1cc(NC2=C(Cl)C(=O)c3nc(C)ccc3C2=O)cc(OC)c1 | 71.1%
42 | Cc1ccc(/C=C/CC(=O)Nc2ccc(C(=O)Nc3ccc(F)cc3N)cc2)cn1 | 38.9%
43 | O=C(c1ccc(O)cc1)[C@@H]1[C@@H]2CCCN2[C@@]2(C(=O)N(C(=O)c3ccc(F)cc3)c3ccccc32)[C@H]1c1ccc(F)cc1 | 82.5%
44 | COc1ccc(S(=O)(=O)n2cc(C=O)c3ccccc32)c(OC)c1 | 92.4%
45 | C#C[C@]1(O)CC[C@H]2[C@@H]3CC=C4c5sc(Nc6cc(Cl)ccn6)nc5CC[C@]4(C)[C@H]3CC[C@@]21C | -42.4% (active)
46 | N#C/C(=C\c1ccc2ccccc2c1)C(=O)Nc1sc2c(c1C#N)CCC2 | 93.9%
47 | CN1CCN(Cc2ccc(NC(=O)c3cncc(C#Cc4cnc5ccc(O[C@H]6CCOC6)nn45)c3)cc2C(F)(F)F)CC1 | -92.9% (active)
48 | C/C=C/C=C1\C[C@H]2CO[C@H](O2)C1=O | 103%
49 | O=C(NNc1nc2cc(F)cc(F)c2n2cccc12)c1ncccn1 | 23.8%

Row | Compound | growth
50 | C#CCOc1ccc(/C=N/Nc2nc(-c3cc(Cl)ccc3Cl)cs2)cc1 | 83.6%
51 | COc1ccc(-c2nc(SCC(C)C)nc(N/N=C\c3cccc([N+](=O)[O-])c3)c2C#N)cc1 | 47.6%
52 | CNC(=O)c1cc(Oc2ccc3nc(NC(=O)c4ccc(CN5CCN(C)CC5)c(C(F)(F)F)c4)sc3c2)ccn1 | 80.3%
53 | C#C[C@]1(O)CC[C@H]2[C@@H]3CC=C4c5sc(Nc6ccc(OC)nc6)nc5CC[C@]4(C)[C@H]3CC[C@@]21C | 25.9%
54 | O=C1Nc2ccc(Br)cc2/C1=N\c1nnc(-c2ccc(Cl)cc2)o1 | 69.4%
55 | CC(C)c1nn(-c2ccccc2)c(N2CCCCC2)c1/C=N/NC(N)=S | 66.2%
56 | COc1cc(/C=C/C(=O)c2ccc(N3CCN(C)CC3)cc2)ccc1F | 98.7%
57 | CC1CCN(S(=O)(=O)c2ncsc2-c2ccccc2)CC1 | 81.6%
58 | O=C1[C@@H]2Cc3c([nH]c4ccccc34)[C@H](c3c(Cl)cccc3Cl)N2C(=O)CN1C1CCN(Cc2ccccc2)CC1 | 66.3%
59 | C#C[C@]1(O)CC[C@H]2[C@@H]3CC=C4c5sc(Nc6ccncc6)nc5CC[C@]4(C)[C@H]3CC[C@@]21C | -52.2% (active)
60 | C#CCOc1ccc(/C=N/Nc2nc(-c3cc4cc(Br)cc(Br)c4oc3=O)cs2)cc1 | 85.4%
61 | O=C1c2c(c3c4cccnc4[nH]c3c3ccc4ccccc4c23)C(=O)N1CCN1CCCCC1 | 80.1%
62 | NS(=O)(=O)Oc1ccc2nc(Nc3ccc(F)c(F)c3)ccc2c1 | 74.5%
63 | Cc1ccc(-c2csc(N/N=C/c3nc4ccccc4n3C3CC3)n2)cc1 | 78.3%
64 | O=C1c2c(c3c4cc(Br)ccc4[nH]c3c3ccc4ccccc4c23)C(=O)N1CCN1CCCCC1 | 72.7%
65 | Cc1cnc2nc(NN)[nH]n12 | 111%
66 | O=C(NCCCCCCNC(=O)c1c2c(nc3ccccc13)-c1cccnc1SC2)c1c2c(nc3ccccc13)-c1cccnc1SC2 | 76.5%
67 | COc1cc(/C=N/n2cnc3oc(-c4ccccc4)cc3c2=N)cc(CN2CCCC2)c1O | 85.7%
68 | C#C[C@]1(O)CC[C@H]2[C@@H]3CC=C4c5sc(Nc6cccc(Cl)n6)nc5CC[C@]4(C)[C@H]3CC[C@@]21C | -62.6% (active)
